According to PubChem BioAssay AID492993 (Johns Hopkins Ion Channel Center, 2010):
The whole screen tested about 4,900 compounds, of which about 200 (4.1%) were called active.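 The calls were made as follows: active = thallium signal drop more than 5 SD beyond the mean of the no-compound control wells, seen in both duplicate plates; inactive = the rest.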 These entries were drawn from the full list.

These compounds were tested against Inward rectifier potassium channel 2 (Mus musculus) (UniProt P35561) (assay: off-target Kir2.1 potassium flux block – cell-based, HEK293, thallium flux, selectivity assay for KCNK9 modulator project, confirmation (AID 492993;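 as to inhibition: signal is fluorescence rise after thallium addition divided by baseline fluorescence; plate controls were assay buffer only for no effect and full block by chlorpromazine control for full effect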)). Settings: Kir2.1 cells, FluxOR thallium flux fluorescence, at 10 µM; stronger effect = higher value.
Inward rectifier potassium channel 2 (Mus musculus), sequence (P35561 whole entry, looked up): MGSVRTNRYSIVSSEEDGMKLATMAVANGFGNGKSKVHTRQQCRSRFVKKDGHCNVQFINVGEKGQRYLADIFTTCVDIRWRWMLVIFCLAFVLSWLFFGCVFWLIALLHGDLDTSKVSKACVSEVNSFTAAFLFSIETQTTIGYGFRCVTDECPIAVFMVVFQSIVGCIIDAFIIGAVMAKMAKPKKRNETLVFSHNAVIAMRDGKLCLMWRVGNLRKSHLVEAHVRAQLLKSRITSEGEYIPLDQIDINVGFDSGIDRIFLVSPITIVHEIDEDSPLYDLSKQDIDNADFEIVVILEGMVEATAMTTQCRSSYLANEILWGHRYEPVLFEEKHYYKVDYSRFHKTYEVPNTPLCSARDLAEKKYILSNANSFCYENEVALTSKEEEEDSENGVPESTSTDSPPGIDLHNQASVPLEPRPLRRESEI

inhibition, inactive:
O=C1CC(c2ccccc2)=NN1c1ccc([N+](=O)[O-])cc1
CC1CCN(C(=O)c2ccc(CSc3ccc(Cl)cc3)cc2)CC1
COc1cccc(-c2nn(C)c3sc(C(=O)N4CCN(c5ccccc5)CC4)cc23)c1
CCCCN(Cc1ccccc1)C(=O)C1CCN(Cc2sccc2C)CC1
CC(C)(C)NC(=O)NC(=O)CN1CCC(Cc2ccccc2)CC1
Cc1csc(Nc2ccc(Cl)cc2)[n+]1-c1ccc(Cl)cc1
Fc1cccc(Cl)c1CSc1ccc(-c2ccco2)nn1
CCOc1ccc(CN(Cc2ccco2)C(c2cccs2)c2nnnn2C(C)(C)C)cc1 (configuration not stated)
Clc1ccc(COn2c(-c3ccc(Cl)cc3Cl)nc3ncccc32)cc1
CCOC(=O)c1c(NC(=O)CSc2cn(CC)c3ccccc23)sc2c1CCC2
COc1ccc(C(CCN(Cc2ccc(OC)c(OC)c2)C(=O)CCl)c2ccccc2)cc1 (configuration not stated)
Cc1[nH]c2ccccc2c1CCN(Cc1cccs1)C(=S)NC(C)(C)C
COc1ccc2c(c1)C(c1cccs1)=NNC(c1cccnc1)=N2
Cc1ccc(SCC(=O)c2cc(C)c(OC(=S)N(C)C)c(C)c2)cc1
Clc1ccc(Cl)c(Oc2ccc(Oc3nc(Cl)ccc3Cl)cc2)n1
CCC1(C)Cc2c(sc3[nH]c(=S)n(Cc4ccccc4)c(=O)c23)CO1 (configuration not stated)
O=C(Nc1ccc2c(c1)CCC2)c1cccc(S(=O)(=O)Nc2ccccc2Cl)c1
O=C1/C(=C/c2ccc3c(c2)OCO3)CCC/C1=C\c1ccc2c(c1)OCO2
CC(C)CC(COCc1ccc(Cl)cc1)N1CCN(C(=O)c2ccc(C(F)(F)F)cc2)CCC1=O (configuration not stated)
COc1ccccc1N1CCN(c2ncnc3sc(C)c(-c4ccccc4)c23)CC1
CCCC(=O)n1nc(NCc2ccc(OC)cc2)nc1NCc1ccc(OC)cc1
O=S(=O)(Nc1cccc(Oc2ccc(Cl)cc2)n1)c1ccc(F)cc1
Cc1cc(C=O)c(C)n1-c1ccc(NC2CCCCC2)c([N+](=O)[O-])c1
Cc1ccc(N2CCN(S(=O)(=O)c3ccc(F)cc3)CC2)c(C)c1
Cc1cccc2cc(CN(Cc3nnnn3Cc3ccccc3)C3CCCC3)c(=O)[nH]c12
CN(CCOc1ccccc1)C(=O)c1cc(COc2c(F)cccc2F)on1
O=C(NCCCc1ccccc1)c1cc(COc2c(F)cccc2F)on1
C=CCOc1ccc(/C=N/NC(=O)C(C)Sc2ccccn2)cc1OCC (configuration not stated)
COc1ccccc1/C=C/C=N/n1c(-c2ccc(Cl)cc2Cl)n[nH]c1=S
C=CCc1cc(S(=O)(=O)c2ccc(O)c(CC=C)c2)ccc1O
Cc1nn(CC(=O)Nc2nc3ccccc3s2)c(C)c1[N+](=O)[O-]
COc1cc(Cl)c(C)cc1NC(=O)CSc1nnc(-c2ccco2)n1CC(C)C
c1ccc(C(c2ccccc2)N2CCN(Cc3nnnn3C3CCCCC3)CC2)cc1
COc1ccc([N+](=O)[O-])cc1-c1nc2ccccc2nc1-c1ccccc1
C/C(=N\NC(=S)Nc1ccc(C)cc1)c1cc2ccccc2o1
COc1ccc(-c2n[nH]c3c2CN(C(=O)c2ccc(F)cc2)CC3)cc1
CCOC(=O)[C@@H]1[C@H]2COc3ccc(Br)cc3[C@H]2N2C(=O)N(c3ccc(Cl)cc3)C(=O)[C@@]12C
CCC/C=C(\CCC)C(NC(=O)Cc1ccccc1)c1ccc(C(=O)OC)cc1 (configuration not stated)
CCc1nnc(NS(=O)(=O)c2ccc(NC(=S)NC(=O)/C=C/c3cccs3)cc2)s1
COCCN(C(=S)Nc1cccc(Cl)c1C)C(C)c1ccco1 (configuration not stated)
COc1cccc(C(=O)NCCSc2ccc(Br)cc2)c1
COc1ccc(C(=O)Nc2ccccc2C(=O)N/N=C/c2ccccc2OC)cc1
O=C(N/N=C/c1ccccn1)c1cccc(NC(=O)c2ccc(Cl)cc2)c1
CCCCN(CC)C(=O)C1CCCN(S(=O)(=O)c2cccc3nsnc23)C1 (configuration not stated)
O=S(=O)(c1ccc(F)cc1)N1CCN(Cc2ccccc2C(F)(F)F)CC1
Cc1ccc(C(=O)c2c(NC(=O)c3ccncc3)sc3c2CCCC3)cc1
O=C1c2ccccc2S(=O)(=O)N1CC(O)Cn1c2ccccc2c2ccccc21 (configuration not stated)
COc1ccc(OC)c(-c2csc(-c3cccs3)n2)c1
COC(=O)c1sc(-c2ccc(C(C)(C)C)cc2)cc1NC(=O)/C=C/C(=O)O
CCCSc1nc(NCc2ccco2)c2c3c(sc2n1)COC(C)(CC)C3 (configuration not stated)
O=C1N=C2SCCN2/C1=C\c1c(Cl)cccc1Cl
O=C(Nc1ccc(S(=O)(=O)N2CCCCC2)cc1)C1CCN(C(=O)c2ccc(F)cc2)CC1
Cc1cccc(N2CCN(C(=O)c3cccc(S(=O)(=O)N4CCc5ccccc5C4)c3)CC2C)c1 (configuration not stated)
COc1ccc(C2CC(c3cccs3)=NN2c2ccccc2)cc1 (configuration not stated)
CCOc1ccccc1NC(=O)C1CCCN(S(=O)(=O)c2ccccc2)C1 (configuration not stated)
Cc1ccccc1CSc1nnc(CCCCCNC(=O)OC(C)(C)C)o1
CCCCCn1c(=O)c(C(=O)OCC)c(Cl)c2ccccc21
Cc1onc(-c2ccc(Cl)cc2)c1-c1ccnn1S(=O)(=O)c1ccc(Cl)cc1
COc1cccc(OC)c1C(=O)Nc1sc2c(c1C(N)=O)CCCC2
CCOC(=O)CSc1nc2c(sc(=S)n2CCc2ccccc2)c(=O)n1Cc1ccco1
CC(C)N(C(=O)CSc1nc(COc2ccccc2)nc2ccccc12)C(C)C
COC(=O)Cn1cnc2scc(-c3ccc(C)c(C)c3)c2c1=O
Cc1ccc(C(=O)/C=C/c2c(C)nn(-c3ccccc3)c2Cl)cc1
O=C(Oc1ccc(Br)cc1C(=S)N1CCOCC1)c1cccc([N+](=O)[O-])c1
O=C(C[C@H]1C(=O)N(c2ccc(F)c(F)c2)C[C@@H]1Cc1ccccc1)Nc1ccccc1
COC(=O)c1cccc(C(=O)N2CCCC(Nc3ccc4c(c3)OCCO4)C2)c1 (configuration not stated)
CCOC(=O)C(C)Sc1nc2ccccc2c(=O)n1CC1CCCCC1 (configuration not stated)
Cc1ccc(C2=Nc3c(ccc4ccccc34)C(c3ccncc3)=NN2)cc1
C[C@@]12C(=O)N(c3cccc(Br)c3)C(=O)N1[C@H](c1ccc(Cl)cc1)[C@@H]1C(=O)N(C3CCCCC3)C(=O)[C@@H]12
COc1ccc(C2Nc3ccccc3C(=O)N2Cc2ccccc2)cc1Cn1nnc2ccccc21 (configuration not stated)
COCCNc1cc(-c2ccccc2)nc2cc(-c3cccc(F)c3)nn12
Cc1ncoc1C(=O)N1CCCC(C(=O)c2ccc3c4c(cccc24)CC3)C1 (configuration not stated)
CCCCNC(=S)N/N=C1\CCCCc2ccccc21
Cc1cc2ccccn2c1C(=O)c1cccc(F)c1
COc1ccc(C(C)=O)cc1COc1ccc(Cl)c(C)c1
Fc1ccc(Cn2nnnc2C(c2cccs2)N2CCCCCC2)cc1 (configuration not stated)
COc1ccc(C2CC(c3cccs3)=Nc3ccccc3S2)cc1OC (configuration not stated)
CCC1=NN(C(=O)Cc2ccc([N+](=O)[O-])cc2)C(O)(c2ccc(Br)cc2)C1 (configuration not stated)
COc1cc(Cl)ccc1OCc1cc(C(=O)N2CC[C@@H]3CCCC[C@H]3C2)no1
CCN(CC)C(=O)CC1(c2ccccc2OC)CCOC(C(C)C)C1 (configuration not stated)
Cc1ccnc(N2CCN(C(=O)CSc3nc4ccccc4nc3N3CCCCC3)CC2)c1
O=C(Nc1ccc(Cl)c(Cl)c1)N1CC=C(c2ccccc2)CC1
Cc1ccc(C2=NN(C)c3nc4ccccc4n3C2)cc1
CN(C)S(=O)(=O)N1CCC(Oc2cccc(C(=O)NCCCC3CCCC3)c2)CC1
CCCOc1ccc2c3c(c(=O)oc2c1OCCC)CCC3
COc1ccc(NC(=O)CN(C)CC(=O)Nc2cccc(C(F)(F)F)c2)cc1
O=C(OCC(=O)N(CCc1ccccc1)Cc1ccccc1)c1ccccc1[N+](=O)[O-]
COc1ccc(/C=C2\CCc3ccccc3C2=O)c(OC)c1OC
CCc1cccc(C)c1N(C(=O)Cn1c(CO)nc2ccccc21)C(C)COC (configuration not stated)
CCOC(=O)Cc1cc(=O)[nH]c(=O)[nH]1
Oc1ccc(/C=N/Nc2nc(-c3ccccc3F)nc3ccccc23)c(O)c1
CC1=CC(C)(C)N(C(=O)CSc2nnc(-c3ccccc3)o2)c2ccc(C)cc21
Cc1cccc(NC(=O)N(Cc2cc3cc(C)cc(C)c3[nH]c2=O)CC2COCCO2)c1 (configuration not stated)
O=C(Nc1ccc(Oc2ccccc2)cc1)c1ccco1
Cc1cccc(N(C)C(=O)CN2C(=O)COc3ccc(S(=O)(=O)N4CCCCCC4)cc32)c1
CCN(CC)S(=O)(=O)c1ccc(N(C)Cc2ccc(C(F)(F)F)cc2)nc1
Cc1cccc(NC(=O)c2sc3nc4c(c(-c5ccco5)c3c2N)CCC4)c1

inhibition, active:
Cc1cc(C)cc(NC(=O)CSCc2cnn(-c3ccccc3)c2-n2cccc2)c1 43%
CCCCCCCCCCOC(=O)Cn1c(COc2ccc(C)cc2)[n+](C)c2ccccc21 60.5%
CCCCCCCCn1c2c(c(=N)c3c1CCC3)CCCC2 84%
COc1ccc(CCNC(=O)c2ccccc2OCc2ccccc2)cc1 54.5%
CN(c1ccccc1)S(=O)(=O)c1cccc(NC(=O)Cc2c(F)cccc2Cl)c1 28.5%
